Measured values as given in PubChem BioAssay.
Values without a mark were called inactive. Activity calls are given as the source filed them.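 Rule for the calls, unless noted: active = mean inhibition above 46.68%, the untreated control wells mean plus 3 SD; inactive = the rest.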

How the values were obtained:
[1] = molecular target: Nuclear receptor coactivator 1 (Homo sapiens) (UniProt Q15788); test: SRC1 coactivator transcriptional activity inhibitors, confirmation, cell-based, luminescence, quadruplicate (AID 588820); details: HEK293 GAL4-SRC1 luciferase reporter, at 3.6 µM, hits give high values;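 note: 0% = DMSO wells and 100% = gossypol 36 µM treated wells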
[2] = VP16 transactivation inhibitors, counter-screen for SRC1 inhibitor project, cell-based, luminescence, high throughput (AID 588824; in the data active = inhibition above about 25%); details: cell-based VP16 transactivation luciferase luminescence; at 3.6 µM; hits give high values

Nuclear receptor coactivator 1 (Homo sapiens), sequence (Q15788 whole entry, looked up, the tested form may be a part): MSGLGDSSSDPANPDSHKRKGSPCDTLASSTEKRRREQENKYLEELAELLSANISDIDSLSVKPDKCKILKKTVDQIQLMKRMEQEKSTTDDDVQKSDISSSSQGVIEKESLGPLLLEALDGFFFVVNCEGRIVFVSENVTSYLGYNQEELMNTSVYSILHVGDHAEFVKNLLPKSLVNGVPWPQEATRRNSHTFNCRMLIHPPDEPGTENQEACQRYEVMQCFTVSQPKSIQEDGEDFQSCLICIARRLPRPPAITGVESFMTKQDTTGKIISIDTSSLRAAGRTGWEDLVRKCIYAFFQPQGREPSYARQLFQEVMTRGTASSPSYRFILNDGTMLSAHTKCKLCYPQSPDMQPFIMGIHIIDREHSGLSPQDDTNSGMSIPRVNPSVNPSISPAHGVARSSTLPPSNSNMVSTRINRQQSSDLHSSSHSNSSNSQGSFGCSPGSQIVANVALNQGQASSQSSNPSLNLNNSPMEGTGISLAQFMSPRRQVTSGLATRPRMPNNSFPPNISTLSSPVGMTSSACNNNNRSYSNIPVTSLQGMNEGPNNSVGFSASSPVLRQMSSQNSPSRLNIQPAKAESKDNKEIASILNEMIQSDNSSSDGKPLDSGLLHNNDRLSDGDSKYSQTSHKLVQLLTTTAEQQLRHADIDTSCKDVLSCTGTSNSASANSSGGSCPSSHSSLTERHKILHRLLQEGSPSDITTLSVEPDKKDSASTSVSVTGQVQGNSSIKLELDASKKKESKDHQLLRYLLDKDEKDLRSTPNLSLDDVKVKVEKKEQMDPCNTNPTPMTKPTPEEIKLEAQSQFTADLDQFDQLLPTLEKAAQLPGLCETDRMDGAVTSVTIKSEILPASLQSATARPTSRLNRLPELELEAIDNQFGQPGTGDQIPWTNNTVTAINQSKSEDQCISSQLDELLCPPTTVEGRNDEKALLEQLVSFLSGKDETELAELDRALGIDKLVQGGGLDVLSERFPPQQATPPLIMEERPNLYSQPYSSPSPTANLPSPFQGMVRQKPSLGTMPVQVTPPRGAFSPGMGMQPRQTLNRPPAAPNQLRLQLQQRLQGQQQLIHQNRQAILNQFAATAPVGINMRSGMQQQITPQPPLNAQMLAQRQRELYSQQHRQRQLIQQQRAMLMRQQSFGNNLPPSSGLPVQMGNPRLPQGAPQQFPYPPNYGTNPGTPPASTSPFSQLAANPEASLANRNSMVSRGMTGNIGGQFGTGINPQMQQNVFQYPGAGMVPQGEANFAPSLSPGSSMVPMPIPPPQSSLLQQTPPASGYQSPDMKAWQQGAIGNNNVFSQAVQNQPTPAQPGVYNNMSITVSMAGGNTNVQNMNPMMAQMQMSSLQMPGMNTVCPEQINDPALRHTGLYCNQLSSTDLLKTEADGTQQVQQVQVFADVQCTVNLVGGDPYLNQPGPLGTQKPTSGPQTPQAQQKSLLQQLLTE

| Structure (SMILES) | inhibition [1] [%] | inhibition [2] |
| --- | --- | --- |
| COCCn1c(C)cc(/C=C2/NC(=O)N(c3cccc(Cl)c3)C2=O)c1C | -34.5 | -40.5% |
| O=C1/C(=N\S(=O)(=O)c2cccs2)C([n+]2ccccc2)=C([O-])c2ccccc21 | -4.31 | 6.99% |
| Cc1ccc(C)c(CN2C(=O)c3ccccc3S(=O)c3ccc(C(=O)N4CCN(c5ccccn5)CC4)cc32)c1 (centres undefined) | -18.5 | 77.7% (active) |
| COc1ccc(-c2csc(NC(=O)c3ccccc3NS(=O)(=O)c3ccc(C)cc3)n2)cc1 | 19.3 | 30.8% (active) |
| COc1ccc(S(=O)(=O)N2CCCCCC2)cc1C(=O)N(C)CCOc1ccccc1 | 5.04 | -8.6% |
| CCNC(=O)C1(C)CCCN(Cc2ccc3ccccc3c2Br)C1 (centres undefined) | 11 | 13.3% |
| O=C(CNC(=O)c1ccco1)Nc1ccncc1 | -25.7 | -3.08% |
| COc1cccc(NC(=O)CN(C)CC(=O)Nc2ccc(Cl)cc2[N+](=O)[O-])c1 | 26.6 | 14.7% |
| Clc1ccc(C2NCCc3sccc32)cc1 (centres undefined) | -22 | 8.67% |
| COc1cccc(C2=CC(=O)CC(C)(C)C2)c1 | 18.3 | 14.3% |
| COc1ccc(CCNC(=O)C(=O)NCC2CCCN2S(=O)(=O)c2ccccc2)cc1OC (centres undefined) | -20.3 | -7.77% |
| CC(C)Cn1c(N)c(C(=O)COC(=O)c2cc3ccccc3cc2O)c(=O)n(C)c1=O | 14.6 | 8.44% |
| C[C@H](N)c1nnc(SCC(N)=O)o1 | -1.81 | -12.9% |
| CN(C)CCNC(=O)c1cccc2nc3c(ccc4ccccc43)nc12 | 30.5 | 40.4% (active) |
| COc1cccc(-c2cc(C(=O)Nc3cc(C)n(Cc4ccc(Cl)cc4)n3)no2)c1 | 1.04 | 18.9% |
| O=C(NCc1ccco1)c1cccc(NC(=O)c2ccco2)c1 | 28.5 | 50% (active) |
| O=C(NNc1ccnc2cc(Cl)ccc12)C1CCCCC1 | -34.1 | 31.1% (active) |
| C=C(C)Cn1c(SCC(=O)O)nc2c1c(=O)[nH]c(=O)n2C | 5.38 | 10.2% |
| CC1CC(C)CN(c2ncnc3c2cnn3-c2ccc(Cl)cc2)C1 (centres undefined) | -96.6 | -50.9% |

| Structure (SMILES) | inhibition [1] [%] | inhibition [2] |
| --- | --- | --- |
| COc1cc(C(=O)Nc2cccc(-c3cn4cccnc4n3)c2)cc(OC)c1OC | -27.4 | -27.3% |
| COc1ccc2c(c1)c(C(=O)CN1CCN(Cc3ccccc3)CC1)c(C)n2C | -13.6 | -0.22% |
| COc1ccc2nc(N3CCN(C(=O)c4ccc5ncsc5c4)CC3)sc2c1 | -5.74 | -0.4% |
| COc1cc(/C=N/NC(=O)NC23CC4CC(CC(C4)C2)C3)ccc1OCC(N)=O | -24.7 | -17.2% |
| COc1ccc(-c2cc(N3C(=O)Nc4ccccc4N3O)n[nH]2)c(OC)c1 | 25.8 | 20.1% |
| COc1ccc(-c2ocnc2C(=O)NCc2nn(-c3ccccc3)nc2C)cc1 | -0.81 | 15% |
| COc1ccc(N2CCN(C(=O)c3oc4ccccc4c3NC(=O)CCc3cc(OC)no3)CC2)cc1 | 1.78 | -3.04% |
| COc1cccc2c1OC1(C)CC2NC(=O)N1c1cccc(C(=O)Nc2ccc3c(c2)OCCO3)c1 (centres undefined) | -28.6 | -19.2% |
| CC(=O)c1cn(CCOc2cc(C)ccc2C)c2ccccc12 | -27 | 33.7% (active) |
| CC(C)(C)c1ccc(CC(=O)N2CCC2(C)C(=O)Nc2ccc(F)cc2F)cc1 (centres undefined) | 1.73 | 14.4% |
| O=C(NCc1ccncc1)C1CCCN(S(=O)(=O)c2ccc(Br)cc2)C1 (centres undefined) | -1.35 | 14.6% |
| COc1ccc(-c2cc(=O)oc3c(C)c(O)c(CN(C)C)cc23)cc1 | 17.5 | 18.4% |
| COc1ccc2cc3cc(C(=O)NCCc4ccc(OC)c(OC)c4)oc3nc2c1 | -32.9 | 42.2% (active) |
| COC(=O)c1ccc(C(=O)N2CCCC(Nc3ccc(F)c(F)c3)C2)cc1 (centres undefined) | -59.6 | -10.7% |
| CCCc1cc(C(=O)N(C)CC(=O)Nc2ccc(OCC)c(OCC)c2)sc1C | 20.5 | 17.3% |
| COc1ccccc1C(NC(C)=O)c1cc(Cl)c2cccnc2c1O (centres undefined) | 31.7 | 26.6% (active) |
| Cc1ccc(S(=O)(=O)N2[C@@H](c3cccc(Cl)c3)C(C(=O)OC(C)(C)C)=CC[C@H]2c2ccc(C(C)C)cc2)cc1 | 0.74 | 11.2% |
| Cc1cccc(-n2ncc3c2CCCC3NC(=O)CCN2CCCCO2)c1C (centres undefined) | -0.83 | -2.39% |
